For 7 molecules, growth results are on record in PubChem BioAssay (NCI).

About 83,000 compounds went through this panel and 20% of them were active in at least one assay; those are over-represented in the sample as a whole.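 Activity criterion: percent growth below 10, measured after cells in 96-well plates were exposed to a single compound concentration for 48 hours.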 Unmarked numbers belong to inactive results. Active and inactive are the calls of the source.

In the test the test system is HL-60(TB) leukemia. The test can be described thus: NCI-60 one-dose screen, 48 h (100 = growth as untreated, 0 = no growth, -100 = all killed). As to conditions: 10 µM unless noted.
In the case of `C#Cc1ccc(C(=O)NCc2ccc(/C=C/C(=O)c3nccn3C)cc2)cc1`, the growth was 0.695% (active).

With `O=C(Oc1ccc2ccc(=O)oc2c1)c1ccc(Cl)cc1`, the growth was 106%.

For `CCN1C(=S)N(c2ccccc2)C2NC(=O)N(/N=C/C=C/c3ccccc3OC)C21` (configuration not stated), the growth was 64.2%.

Consider `CC(C)(C)n1nnnc1C(Nc1cccc2c1OCO2)c1cc2cccc3ccc4cccc1c4c32` (configuration not stated), for which the growth is 85.2%.

`CC(Nc1c(C#N)cnc2ccc(-c3cncc(-c4n[nH]c(=O)o4)c3)cc12)c1ccccc1` (configuration not stated): the growth was 14.9%.

Consider `Cn1ccnc1C(=O)/C=C/c1ccc(CNC(=O)c2c(F)c(F)c(F)c(F)c2F)cc1`, for which the growth is 20%.

With `CC(C)c1ccc(NCc2cn(-c3ccc(C(=O)O)cc3)nc2-c2cc(C(F)(F)F)cc(C(F)(F)F)c2)cc1`, the growth was 83.1%.
